ChEMBL document CHEMBL1961873, “Compounds: GSK PKIS; Assays: Nanosyn kinase panel” (2012)

How the values were obtained:
[1] = target: Sphingosine kinase 1 (Homo sapiens) (UniProt Q9NYA1); settings: at 1 µM;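 also: mean SPHK1 inhibition value reported from the GSK PKIS kinase panel screen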
[2] = target: T1, Sphingosine kinase 2 (Homo sapiens) (UniProt Q9NRA0); settings: at 0.1 µM
T1 sequence (whole entry): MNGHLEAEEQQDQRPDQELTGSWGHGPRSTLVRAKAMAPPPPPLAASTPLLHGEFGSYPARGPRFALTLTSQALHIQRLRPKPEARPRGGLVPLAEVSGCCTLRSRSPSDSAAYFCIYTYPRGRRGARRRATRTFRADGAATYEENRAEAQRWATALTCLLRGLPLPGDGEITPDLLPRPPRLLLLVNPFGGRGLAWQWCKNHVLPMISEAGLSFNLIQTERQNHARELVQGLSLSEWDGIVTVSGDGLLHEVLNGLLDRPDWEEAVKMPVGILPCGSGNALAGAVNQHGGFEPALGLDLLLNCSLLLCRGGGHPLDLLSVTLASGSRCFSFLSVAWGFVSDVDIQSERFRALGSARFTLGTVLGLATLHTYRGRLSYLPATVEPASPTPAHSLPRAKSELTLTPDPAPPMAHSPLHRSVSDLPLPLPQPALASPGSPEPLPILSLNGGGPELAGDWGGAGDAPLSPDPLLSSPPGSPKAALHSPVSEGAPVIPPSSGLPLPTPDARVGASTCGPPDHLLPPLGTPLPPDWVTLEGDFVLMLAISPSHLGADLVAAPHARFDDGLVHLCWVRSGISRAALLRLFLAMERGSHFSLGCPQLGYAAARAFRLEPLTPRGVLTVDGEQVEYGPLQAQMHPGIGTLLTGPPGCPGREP

[3] = target: T1, Sphingosine kinase 2 (Homo sapiens); settings: at 1 µM
[4] = target: Casein kinase II subunit alpha (Homo sapiens) (UniProt P68400); settings: at 0.1 µM
Sequence of Casein kinase II subunit alpha (Homo sapiens) (P68400 whole entry, looked up): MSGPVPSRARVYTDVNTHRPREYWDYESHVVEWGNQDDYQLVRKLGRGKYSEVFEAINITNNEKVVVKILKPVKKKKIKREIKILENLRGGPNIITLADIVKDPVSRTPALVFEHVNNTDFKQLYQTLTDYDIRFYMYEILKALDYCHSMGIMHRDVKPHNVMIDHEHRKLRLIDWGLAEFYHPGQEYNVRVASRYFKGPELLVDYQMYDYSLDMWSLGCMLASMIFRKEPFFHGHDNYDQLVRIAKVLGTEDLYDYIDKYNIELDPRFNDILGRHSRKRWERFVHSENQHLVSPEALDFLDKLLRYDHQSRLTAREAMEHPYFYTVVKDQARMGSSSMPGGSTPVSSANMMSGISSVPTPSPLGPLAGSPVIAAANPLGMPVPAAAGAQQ

[5] = target: Casein kinase II subunit alpha (Homo sapiens) (UniProt P68400); settings: at 1 µM
[6] = target: T2, Inhibitor of nuclear factor kappa-B kinase subunit alpha (Homo sapiens) (UniProt O15111); settings: at 0.1 µM
T2 sequence (whole entry): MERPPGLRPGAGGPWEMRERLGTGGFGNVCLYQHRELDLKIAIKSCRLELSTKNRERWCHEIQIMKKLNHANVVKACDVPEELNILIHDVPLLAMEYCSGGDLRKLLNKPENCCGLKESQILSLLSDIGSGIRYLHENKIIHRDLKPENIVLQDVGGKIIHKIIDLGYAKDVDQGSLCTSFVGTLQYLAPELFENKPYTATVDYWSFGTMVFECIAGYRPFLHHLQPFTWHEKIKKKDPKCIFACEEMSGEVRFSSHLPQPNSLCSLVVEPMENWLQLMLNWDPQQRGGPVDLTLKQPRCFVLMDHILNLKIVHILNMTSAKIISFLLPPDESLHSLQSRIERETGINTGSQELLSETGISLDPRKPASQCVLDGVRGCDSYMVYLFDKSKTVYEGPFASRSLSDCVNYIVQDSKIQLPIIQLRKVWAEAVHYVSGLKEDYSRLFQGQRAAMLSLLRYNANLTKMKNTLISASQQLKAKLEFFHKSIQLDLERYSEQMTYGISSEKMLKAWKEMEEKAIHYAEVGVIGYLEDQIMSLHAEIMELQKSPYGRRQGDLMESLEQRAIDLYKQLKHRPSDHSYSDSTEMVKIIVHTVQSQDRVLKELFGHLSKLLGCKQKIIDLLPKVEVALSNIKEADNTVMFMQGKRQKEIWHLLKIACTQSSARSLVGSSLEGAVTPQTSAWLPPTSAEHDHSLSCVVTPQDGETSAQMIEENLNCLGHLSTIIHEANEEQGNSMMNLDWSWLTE

[7] = target: T2, Inhibitor of nuclear factor kappa-B kinase subunit alpha (Homo sapiens); settings: at 1 µM
[8] = target: T3, Inhibitor of nuclear factor kappa-B kinase subunit beta (Homo sapiens) (UniProt O14920); settings: at 0.1 µM
T3 sequence (whole entry): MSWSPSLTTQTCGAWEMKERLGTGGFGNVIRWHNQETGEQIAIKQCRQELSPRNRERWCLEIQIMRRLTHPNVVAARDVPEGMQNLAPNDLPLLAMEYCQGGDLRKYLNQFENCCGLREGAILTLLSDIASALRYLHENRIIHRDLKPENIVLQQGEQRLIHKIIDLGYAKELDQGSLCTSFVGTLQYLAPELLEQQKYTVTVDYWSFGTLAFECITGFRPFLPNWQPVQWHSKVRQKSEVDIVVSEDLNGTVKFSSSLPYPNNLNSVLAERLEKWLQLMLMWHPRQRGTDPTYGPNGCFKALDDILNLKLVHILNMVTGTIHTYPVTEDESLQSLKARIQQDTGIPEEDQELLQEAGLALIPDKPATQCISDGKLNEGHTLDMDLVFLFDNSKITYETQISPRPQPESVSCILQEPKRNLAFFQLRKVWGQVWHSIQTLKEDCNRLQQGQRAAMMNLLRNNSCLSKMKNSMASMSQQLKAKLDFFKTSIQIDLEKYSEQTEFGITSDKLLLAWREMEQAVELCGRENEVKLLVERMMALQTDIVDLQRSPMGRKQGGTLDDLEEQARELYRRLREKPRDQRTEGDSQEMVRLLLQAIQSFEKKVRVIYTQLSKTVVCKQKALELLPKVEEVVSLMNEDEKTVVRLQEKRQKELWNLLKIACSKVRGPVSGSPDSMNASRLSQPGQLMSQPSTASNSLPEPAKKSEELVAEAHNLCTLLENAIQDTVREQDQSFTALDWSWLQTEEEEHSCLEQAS

[9] = target: T3, Inhibitor of nuclear factor kappa-B kinase subunit beta (Homo sapiens); settings: at 1 µM
[10] = target: T4, Inhibitor of nuclear factor kappa-B kinase subunit epsilon (Homo sapiens) (UniProt Q14164); settings: at 0.1 µM
T4 sequence (whole entry): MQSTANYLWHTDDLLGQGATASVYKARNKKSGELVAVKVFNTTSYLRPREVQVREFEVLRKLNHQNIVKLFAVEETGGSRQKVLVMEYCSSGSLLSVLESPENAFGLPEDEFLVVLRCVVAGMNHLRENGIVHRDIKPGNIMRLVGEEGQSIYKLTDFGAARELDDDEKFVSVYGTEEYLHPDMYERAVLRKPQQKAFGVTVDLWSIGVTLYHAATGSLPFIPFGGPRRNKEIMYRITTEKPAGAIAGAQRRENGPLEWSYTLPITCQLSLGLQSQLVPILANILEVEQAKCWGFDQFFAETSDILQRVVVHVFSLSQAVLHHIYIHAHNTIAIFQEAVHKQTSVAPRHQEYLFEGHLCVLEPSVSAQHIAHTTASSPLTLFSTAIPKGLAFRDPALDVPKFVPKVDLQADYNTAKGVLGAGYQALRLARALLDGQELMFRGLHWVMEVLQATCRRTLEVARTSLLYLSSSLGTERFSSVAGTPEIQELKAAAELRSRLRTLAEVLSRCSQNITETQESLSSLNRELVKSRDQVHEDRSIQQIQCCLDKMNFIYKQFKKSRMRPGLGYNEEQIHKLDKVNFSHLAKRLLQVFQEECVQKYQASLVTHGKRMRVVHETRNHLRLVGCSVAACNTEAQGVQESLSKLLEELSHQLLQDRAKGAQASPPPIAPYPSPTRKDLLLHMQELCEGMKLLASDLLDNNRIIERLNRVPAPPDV

[11] = target: T4, Inhibitor of nuclear factor kappa-B kinase subunit epsilon (Homo sapiens); settings: at 1 µM
[12] = target: T5, Serine/threonine-protein kinase Nek1 (Homo sapiens) (UniProt Q96PY6); settings: at 0.1 µM
T5 sequence (whole entry): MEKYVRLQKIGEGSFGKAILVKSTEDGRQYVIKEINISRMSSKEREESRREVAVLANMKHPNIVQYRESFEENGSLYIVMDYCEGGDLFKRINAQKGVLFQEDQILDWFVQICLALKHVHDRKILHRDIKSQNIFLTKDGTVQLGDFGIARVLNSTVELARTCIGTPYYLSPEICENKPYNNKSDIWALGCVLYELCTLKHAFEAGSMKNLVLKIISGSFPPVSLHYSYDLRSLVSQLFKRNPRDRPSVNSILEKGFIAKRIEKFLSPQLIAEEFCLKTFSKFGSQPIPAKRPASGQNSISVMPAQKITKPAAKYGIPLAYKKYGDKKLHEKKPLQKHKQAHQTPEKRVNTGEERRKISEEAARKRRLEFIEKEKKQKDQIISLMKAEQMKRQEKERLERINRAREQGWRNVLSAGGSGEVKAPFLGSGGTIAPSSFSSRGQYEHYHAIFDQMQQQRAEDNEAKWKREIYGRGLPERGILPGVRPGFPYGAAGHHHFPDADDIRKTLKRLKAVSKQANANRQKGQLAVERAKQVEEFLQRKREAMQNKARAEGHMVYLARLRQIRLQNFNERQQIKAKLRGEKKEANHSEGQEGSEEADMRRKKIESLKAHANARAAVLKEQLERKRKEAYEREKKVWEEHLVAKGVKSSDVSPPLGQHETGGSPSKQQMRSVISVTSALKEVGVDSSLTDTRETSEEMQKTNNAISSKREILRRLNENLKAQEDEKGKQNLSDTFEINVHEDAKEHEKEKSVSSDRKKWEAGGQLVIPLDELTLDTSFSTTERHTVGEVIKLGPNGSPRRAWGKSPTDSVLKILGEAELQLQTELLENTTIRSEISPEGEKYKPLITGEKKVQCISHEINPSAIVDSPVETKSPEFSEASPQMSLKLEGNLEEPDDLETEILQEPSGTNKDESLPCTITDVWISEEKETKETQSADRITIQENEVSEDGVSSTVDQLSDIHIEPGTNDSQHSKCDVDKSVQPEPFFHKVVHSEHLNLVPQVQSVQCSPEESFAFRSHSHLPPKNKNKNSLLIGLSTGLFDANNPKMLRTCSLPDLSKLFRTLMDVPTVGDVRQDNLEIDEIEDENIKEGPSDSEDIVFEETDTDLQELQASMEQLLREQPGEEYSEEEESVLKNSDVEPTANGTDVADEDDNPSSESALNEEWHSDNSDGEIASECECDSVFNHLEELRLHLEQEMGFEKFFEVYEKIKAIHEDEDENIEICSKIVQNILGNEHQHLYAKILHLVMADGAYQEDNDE

[13] = target: T5, Serine/threonine-protein kinase Nek1 (Homo sapiens); settings: at 1 µM
[14] = target: T6, Serine/threonine-protein kinase Nek2 (Homo sapiens) (UniProt P51955); settings: at 0.1 µM
T6 sequence (whole entry): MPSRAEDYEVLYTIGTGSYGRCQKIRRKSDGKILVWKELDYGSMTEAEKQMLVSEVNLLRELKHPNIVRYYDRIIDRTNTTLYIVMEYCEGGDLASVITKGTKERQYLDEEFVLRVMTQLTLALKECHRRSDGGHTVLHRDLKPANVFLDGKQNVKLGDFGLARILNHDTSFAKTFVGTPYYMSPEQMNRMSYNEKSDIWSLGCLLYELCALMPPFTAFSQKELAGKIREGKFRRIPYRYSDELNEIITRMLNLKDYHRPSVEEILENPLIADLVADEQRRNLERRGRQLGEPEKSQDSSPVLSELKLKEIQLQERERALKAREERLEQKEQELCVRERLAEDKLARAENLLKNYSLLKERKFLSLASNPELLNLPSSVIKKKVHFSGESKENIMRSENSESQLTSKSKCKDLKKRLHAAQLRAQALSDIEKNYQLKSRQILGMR

[15] = target: T6, Serine/threonine-protein kinase Nek2 (Homo sapiens); settings: at 1 µM
[16] = target: Serine/threonine-protein kinase Nek6 (Homo sapiens) (UniProt Q9HC98); settings: at 0.1 µM
Sequence of Serine/threonine-protein kinase Nek6 (Homo sapiens) (Q9HC98 whole entry): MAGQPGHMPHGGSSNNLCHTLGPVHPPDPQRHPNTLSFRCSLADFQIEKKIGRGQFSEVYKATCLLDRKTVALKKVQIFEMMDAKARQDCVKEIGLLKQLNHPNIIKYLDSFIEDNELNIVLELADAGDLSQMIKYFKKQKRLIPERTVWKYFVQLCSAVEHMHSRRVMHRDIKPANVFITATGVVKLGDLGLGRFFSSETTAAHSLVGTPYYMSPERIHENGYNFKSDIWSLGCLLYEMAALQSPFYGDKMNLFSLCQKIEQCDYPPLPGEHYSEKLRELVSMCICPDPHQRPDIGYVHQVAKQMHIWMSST

[17] = target: Serine/threonine-protein kinase Nek6 (Homo sapiens) (UniProt Q9HC98); settings: at 1 µM
[18] = target: Serine/threonine-protein kinase Nek7 (Homo sapiens) (UniProt Q8TDX7); settings: at 0.1 µM
Sequence of Serine/threonine-protein kinase Nek7 (Homo sapiens) (Q8TDX7 whole entry, looked up): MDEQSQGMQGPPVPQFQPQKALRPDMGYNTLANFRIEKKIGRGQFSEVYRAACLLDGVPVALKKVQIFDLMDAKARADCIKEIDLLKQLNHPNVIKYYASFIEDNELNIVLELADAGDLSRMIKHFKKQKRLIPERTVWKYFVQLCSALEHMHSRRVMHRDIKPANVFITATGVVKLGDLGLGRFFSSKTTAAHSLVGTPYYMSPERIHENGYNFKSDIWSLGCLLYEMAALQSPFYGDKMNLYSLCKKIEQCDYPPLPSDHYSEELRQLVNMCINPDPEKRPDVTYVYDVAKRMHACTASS

[19] = target: Serine/threonine-protein kinase Nek7 (Homo sapiens) (UniProt Q8TDX7); settings: at 1 µM
[20] = target: T7, Serine/threonine-protein kinase Nek9 (Homo sapiens) (UniProt Q8TD19); settings: at 0.1 µM;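 also: reported value is the mean percent inhibition of NEK9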
T7 sequence (whole entry): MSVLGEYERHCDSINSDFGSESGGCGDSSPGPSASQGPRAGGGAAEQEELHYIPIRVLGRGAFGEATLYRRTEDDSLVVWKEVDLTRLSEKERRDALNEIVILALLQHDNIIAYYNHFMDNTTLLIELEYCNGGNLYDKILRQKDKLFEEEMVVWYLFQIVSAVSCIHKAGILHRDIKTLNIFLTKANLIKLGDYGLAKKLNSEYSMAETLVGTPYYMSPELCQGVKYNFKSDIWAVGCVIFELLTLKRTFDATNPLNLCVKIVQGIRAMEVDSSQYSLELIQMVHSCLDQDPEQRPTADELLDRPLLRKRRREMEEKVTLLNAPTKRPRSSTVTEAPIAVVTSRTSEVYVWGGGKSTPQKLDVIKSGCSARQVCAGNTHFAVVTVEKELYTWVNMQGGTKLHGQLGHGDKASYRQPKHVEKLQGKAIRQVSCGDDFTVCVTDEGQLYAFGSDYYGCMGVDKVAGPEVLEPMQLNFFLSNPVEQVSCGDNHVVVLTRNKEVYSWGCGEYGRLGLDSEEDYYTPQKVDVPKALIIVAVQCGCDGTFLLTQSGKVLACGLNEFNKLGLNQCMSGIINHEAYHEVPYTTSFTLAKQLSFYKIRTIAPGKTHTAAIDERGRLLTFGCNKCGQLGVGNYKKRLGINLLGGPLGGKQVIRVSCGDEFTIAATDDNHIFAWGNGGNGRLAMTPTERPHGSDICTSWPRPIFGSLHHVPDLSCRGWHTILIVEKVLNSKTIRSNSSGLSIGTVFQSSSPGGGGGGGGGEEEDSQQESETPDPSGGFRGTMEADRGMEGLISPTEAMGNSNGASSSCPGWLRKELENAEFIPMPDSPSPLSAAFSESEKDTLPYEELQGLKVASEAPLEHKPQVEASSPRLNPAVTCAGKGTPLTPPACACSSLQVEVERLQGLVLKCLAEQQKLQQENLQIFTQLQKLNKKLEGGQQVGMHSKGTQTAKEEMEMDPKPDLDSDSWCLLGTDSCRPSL

Sequence of Sphingosine kinase 1 (Homo sapiens) (Q9NYA1 whole entry): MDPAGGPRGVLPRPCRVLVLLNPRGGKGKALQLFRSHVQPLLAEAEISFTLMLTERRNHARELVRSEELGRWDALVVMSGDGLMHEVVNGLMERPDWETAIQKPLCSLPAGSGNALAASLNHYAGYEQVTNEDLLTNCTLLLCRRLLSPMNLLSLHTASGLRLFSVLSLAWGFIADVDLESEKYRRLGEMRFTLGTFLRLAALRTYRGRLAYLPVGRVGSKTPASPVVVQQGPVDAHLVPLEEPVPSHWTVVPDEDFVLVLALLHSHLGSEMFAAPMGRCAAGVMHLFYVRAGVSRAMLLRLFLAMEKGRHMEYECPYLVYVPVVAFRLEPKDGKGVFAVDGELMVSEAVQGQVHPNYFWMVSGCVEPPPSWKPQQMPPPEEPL

CNC(=O)c1cncc(/C=C/c2c(Cl)cccc2Cl)c1
inhibition [1]: -1.49%
inhibition [2]: 0.89%
inhibition [3]: -2.09%
inhibition [4]: 16.9%
inhibition [5]: 14.9%
inhibition [6]: 1.91%
inhibition [7]: 0.72%
inhibition [8]: 7.67%
inhibition [9]: 11.4%
inhibition [10]: 5.94%
inhibition [11]: 6.17%
inhibition [12]: 2.78%
inhibition [13]: 1.83%
inhibition [14]: 4.53%
inhibition [15]: 3.38%
inhibition [16]: 1.11%
inhibition [17]: 4.76%
inhibition [18]: 4.23%
inhibition [19]: 9.84%
inhibition [20]: 5.43%
